Hits are enriched below; roughly 4.6% of the tested compounds scored in any of these assays.
ABHD5-PLIN5 inh = blocks binding of human ABHD5 to perilipin-5; Q00G26+Q8WTS1; Split G. princeps luciferase complementation, luminescence, 4 h; inhibition, % at 4 µM; 0.78% of 360,000 active;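 active = inhibition above the mean inhibition across every tested compound plus 3 SD, cut at about 22% in these data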
Peg3 prom inh-1 = reduces Peg3 promoter-driven luciferase expression in HeLa | HeLa PEG-Prom luciferase reporter, luminescence, overnight | inhibition, % at 20 µM | 1.7% of 360,000 active | AID 588405;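 active = inhibition of at least 50% at 20 µM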
KKLEB tox = reduces viability of KKLEB cystic fibrosis airway cells; activity change (cytotoxicity), % at 5 µM; AID 602141; KKLEB CF airway cells viability, ATPlite luminescence, overnight; active compounds read low; cells stimulated with P. aeruginosa culture filtrate; 0.36% of 360,000 active;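 active = corrected activity change at or below -50% at 5 µM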
CF NFkB inh = cystic fibrosis NF-kB activation inhibition. inhibition, % at 5 µM. 0.86% of 360,000 active. KKLEB NF-kB-GFP reporter, PAF-induced, GFP fluorescence overnight;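 active = at least 50% inhibition at 5 µM, scaled per plate between neutral and stimulator controls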;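 also: PAF is a Pseudomonas aeruginosa culture filtrate used as stimulus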
HIF-2a inh = inhibitors of HIF-2a; 786-0 RCC cells HIF-2a reporter, luciferase luminescence, overnight; inhibition, % at 18.8 µM; 0.72% of 360,000 active; AID 624352;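 active = inhibition of the luminescence signal of 40% or more relative to plate controls, in a single-dose primary screen at 18.75 µM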
Mdm2 MdmX PPI = human Mdm2/MdmX binding inhibition. O15151+Q00987. SaOS-2 split-luciferase Mdm2/MdmX complementation, luminescence. inhibition, % at 8 µM. 3% of 330,000 active. AID 485346;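 active = inhibition of at least 50% at 8 µM in the primary screen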
Mdm2 MdmX conf-1 = human Mdm2/MdmX binding inhibition, confirmed; luminescent assay; inhibition, % at 8 µM; 55% of 10,000 active; shares compounds with Mdm2 MdmX PPI
Full FLuc ctr = counter-screen for Mdm2/MdmX inhibitors: full-length luciferase. shares compounds with Mdm2 MdmX PPI. SaOS-2 full-length luciferase counterscreen, luminescence. 77% of 6,200 active. inhibition, % at 8 µM;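 active = mean inhibition at 8 µM reaching about 37%, which flags the compound as non-specific, limit read from the data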;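 also: p53-null SaOS-2 cells with luciferase driven by a doxycycline-inducible promoter; compound on cells about two nights before reading with doxycycline added after day one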
Peg3 prom inh-2 = confirmation of Peg3 promoter inhibitors; shares compounds with Peg3 prom inh-1; HeLa PEG-Prom luciferase reporter, luminescence, overnight; inhibition, % at 20 µM; 84% of 1,300 active; AID 602417;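 active = at 20 µM dose, 40% or more inhibition averaged across four replicates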
CF NFkB inh conf = CF NF-kB inhibition confirmation, single concentration; shares compounds with CF NFkB inh; inhibition, % at 5 µM; KKLEB CF airway cells, PAF-induced NF-kB-GFP fluorescence, overnight; 64% of 1,300 active;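 also: stimulus PAF is a Pseudomonas aeruginosa filtrate and not platelet activating factor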
ABHD5 PLIN5 conf = confirmation of human ABHD5-PLIN5 interaction inhibitors | shares compounds with ABHD5-PLIN5 inh | biochemical ABHD5-PLIN5 interaction, luminescence | inhibition, % at 4 µM | 67% of 2,200 active; in the data active = inhibition above about 23%
HNF4 counter = HNF4 split-luciferase signal hit, counter-screen; shares compounds with ABHD5-PLIN5 inh; HNF4 dimerization, luminescence, biochemical; inhibition, % at 4 µM; 77% of 2,200 active;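 active = mean inhibition across replicate wells exceeding the computed hit threshold, cut at about 13% in these data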;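 also: light from luciferase halves that rejoin when HNF4 fusion proteins dimerize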
Mdm2 MdmX conf-2 = confirmation of inhibitors of human Mdm2/MdmX interaction, set 2; shares compounds with HIF-2a inh; SaOS-2 split-luciferase Mdm2/MdmX complementation, luminescence; inhibition, % at 8 µM; 99% of 740 active;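 active = mean inhibition of the luminescence signal across two replicates at or above 26 percent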
HIF-2a inh conf = confirmation of HIF-2a inhibitors; 56% of 1,800 active; 786-0 RCC cells, HIF-2a luciferase reporter luminescence, overnight; AID 651580; inhibition, % at 18.8 µM; shares compounds with HIF-2a inh;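 active = mean inhibition across four replicates of at least 40 percent at the single tested concentration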
HIF-1a cs = counter-screen for HIF-2a inhibitors: HIF-1a inhibition in MiaPaCa-2 cells; shares compounds with HIF-2a inh; 72% of 1,800 active; AID 651589; MiaPaCa-2 HIF-1a luciferase reporter, desferoxamine, overnight; inhibition, % at 18.8 µM;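 active = mean inhibition of the reporter signal across four replicates at the single tested dose of 50% or more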
Each line names hits and unclear results; the compound was inactive in the other large screens (follow-up assays come after a bar, where shown). Rule as the data show it, unless noted: active = inhibition above about 40%; inactive = the rest.

COc1ccccc1[C@@]1(C)ON(c2ccccc2C(F)(F)F)C1=O	Peg3 prom inh-1 77, HIF-2a inh 66, Mdm2 MdmX PPI 89 | Mdm2 MdmX conf-1 80 | Full FLuc ctr inactive | HIF-2a inh conf inactive | HIF-1a cs 101
Cc1cc(O)c(C(C)C)cc1C1(c2cc(C(C)C)c(O)cc2C)OC(=O)c2ccccc21	Peg3 prom inh-1 111, HIF-2a inh 50, Mdm2 MdmX PPI 100 | Mdm2 MdmX conf-1 58 | Full FLuc ctr inactive | HIF-2a inh conf 63 | HIF-1a cs 107
COc1cc(CN2CCC(C(=O)NC(c3ccc(-c4ccccc4)cc3)c3cnccn3)CC2)cc(OC)c1 (stereo not drawn)	none (no result: Mdm2 MdmX PPI)
COC(CN(C(=O)CCl)C(C(=O)NC1CCCCC1)c1ccccc1C)OC (stereo not drawn)	Peg3 prom inh-1 64, CF NFkB inh 54, HIF-2a inh 47, Mdm2 MdmX PPI 83 | Mdm2 MdmX conf-1 62 | Full FLuc ctr 44 | CF NFkB inh conf inactive | HIF-2a inh conf inactive | HIF-1a cs 84
COc1ccc(CNC(=O)CN2C(=O)COc3ccc(S(=O)(=O)N4CCC(C)CC4)cc32)cc1	none
O=C(CN1C(=O)NC2(CCCCCC2)C1=O)N1CCCCC1	none
COC(=O)[C@@]1(Cc2ccc(OC)cc2)[C@@H]2C(=CC(=O)[C@H]2CC(=O)C(=O)N2CCCC2)CN1C(=O)c1ccccc1	ABHD5-PLIN5 inh 33, HIF-2a inh 77, Mdm2 MdmX PPI 69 | Mdm2 MdmX conf-1 inactive | ABHD5 PLIN5 conf 63 | HNF4 counter 49 | HIF-2a inh conf 69 | HIF-1a cs 84
CCOC(=O)c1c[nH]c(=S)n(-c2ccccc2)c1=O	none
CCN(CC)CCCNc1nc2cc(OC)c(OC)cc2c2nc(-c3ccccc3)nn12	none
COc1ccc(CC(N)c2csc(NC(=O)Nc3ccc(OC)cc3)n2)cc1 (stereo not drawn)	none (no result: Mdm2 MdmX PPI)
Cc1cc2c(cc1C)CSC(c1c(O)ccc3ccccc13)SC2	Peg3 prom inh-1 62, HIF-2a inh 79, Mdm2 MdmX PPI 75 | Mdm2 MdmX conf-1 inactive | Full FLuc ctr 57 | HIF-2a inh conf inactive | HIF-1a cs 99
O=C(c1ccccc1)N1CCN(CCc2ccccn2)CC1	none
COc1ccc(-n2c(C)c([N+](=O)[O-])c3ccc(O)c(CN(C)C)c32)cc1	CF NFkB inh 79, Mdm2 MdmX PPI 79 | Mdm2 MdmX conf-1 90 | Full FLuc ctr 53 | Mdm2 MdmX conf-2 94
CCOc1cc(/C=C\[N+](=O)[O-])ccc1OCC(=O)Nc1ccccc1C	ABHD5-PLIN5 inh 55, Peg3 prom inh-1 115, HIF-2a inh 96, Mdm2 MdmX PPI 96 | Mdm2 MdmX conf-1 100 | Full FLuc ctr 51 | Peg3 prom inh-2 91 | ABHD5 PLIN5 conf 96 | HNF4 counter 102 | Mdm2 MdmX conf-2 100 | HIF-2a inh conf inactive | HIF-1a cs 106
COc1ccc([N+](=O)[O-])c(S(=O)(=O)c2ccccc2)n1	ABHD5-PLIN5 inh 53, Peg3 prom inh-1 111, KKLEB tox -55, CF NFkB inh 85, HIF-2a inh 82, Mdm2 MdmX PPI 99 | Mdm2 MdmX conf-1 98 | Full FLuc ctr 52 | Mdm2 MdmX conf-2 103 | HIF-2a inh conf 88 | HIF-1a cs 84
CCn1c(=O)c([N+](=O)[O-])c(Cl)c2ccccc21	ABHD5-PLIN5 inh 41, Peg3 prom inh-1 108, CF NFkB inh 67, HIF-2a inh 92, Mdm2 MdmX PPI 99 | Mdm2 MdmX conf-1 97 | Full FLuc ctr 55 | ABHD5 PLIN5 conf 71 | HNF4 counter 95 | Mdm2 MdmX conf-2 103 | HIF-2a inh conf 94 | HIF-1a cs 106
Cc1cc(N2CCCCC2)n2ncc(-c3ccc(Cl)cc3)c2n1	none
O=C(Cn1cnc2ccccc2c1=O)N1CCN(S(=O)(=O)c2ccc(F)cc2)CC1	none
COc1ccc(/C=C/C(=O)c2cc(F)ccc2OC(=O)c2ccccc2)cc1OC	CF NFkB inh 53, HIF-2a inh 44, Mdm2 MdmX PPI 68 | Mdm2 MdmX conf-1 58 | Full FLuc ctr 98 | HIF-2a inh conf inactive | HIF-1a cs inactive
CCN1C(=O)[C@H]2[C@@H](c3ccc(C)cc3)N3C(=O)N(c4cccc(C)c4)C(=O)[C@@]3(Cc3ccccc3)[C@H]2C1=O	none
COc1cccc(-c2ccc3ncnc(NCc4ccc5c(c4)OCO5)c3c2)c1	CF NFkB inh 79.7, Mdm2 MdmX PPI 74.2 | Mdm2 MdmX conf-1 75.8 | Full FLuc ctr 53.0 | CF NFkB inh conf 81.4 | Mdm2 MdmX conf-2 85.0
CCOC(=O)c1ccc(CC2S/C(=C(\C#N)C(C)=O)NC2=O)cc1 (stereo not drawn)	none
Nc1ncc([N+](=O)[O-])c(N2CCCCCC2)n1	CF NFkB inh 67, Mdm2 MdmX PPI 75 | Mdm2 MdmX conf-1 73 | Full FLuc ctr 49 | CF NFkB inh conf 91 | Mdm2 MdmX conf-2 84
Cc1ccc(C(=O)N/C(=C\c2ccc(-c3ccc(Cl)cc3)o2)C(=O)NCCCN(C)C)cc1	Peg3 prom inh-1 102.7, Mdm2 MdmX PPI 93.3 | Mdm2 MdmX conf-1 94.4 | Full FLuc ctr 52.2 | Mdm2 MdmX conf-2 102.7
CCCCCC(O)(c1ccc(OC)cc1)C(CN1CCOCC1)c1ccccc1 (stereo not drawn)	none
COc1ccccc1OCCN1CSC(=S)N(C)C1	Peg3 prom inh-1 99.8, HIF-2a inh 87.6, Mdm2 MdmX PPI 51.7 | Mdm2 MdmX conf-1 inactive | Full FLuc ctr 82.0 | HIF-2a inh conf inactive | HIF-1a cs 103.1
Cc1ccc(C2=NN(C(=O)CCl)C(c3ccco3)C2)o1 (stereo not drawn)	Peg3 prom inh-1 69, Mdm2 MdmX PPI 100 | Mdm2 MdmX conf-1 99 | Full FLuc ctr 58 | Mdm2 MdmX conf-2 103

Bioassay records as filed in PubChem BioAssay.
